Results as given in PubChem BioAssay AID1159580 (chemical genetic matrix, 2015).
Screen size: about 5,500 compounds; about 2,000 (36%) were called active. Not shown: some 18% with an inconclusive outcome. Rule as the data show it: active = normalized growth mostly below about 0.91 (no sharp cut-off); inconclusive = no clear call, values can overlap the other calls; inactive = mostly above about 0.92. Some of the results follow.

Assay: chemical genetic growth profiling, strain panel (AID 1159580);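 also: tested at 20 µM; growth read once vehicle control cultures reached saturation at 30 °C; 1 = growth at the plate median or of vehicle wells; lower values mean less growth of the strain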
Settings: growth OD
[1] = S. cerevisiae deletion strains, locus YAL013W, strain DEP1, stronger effect = lower value
[2] = S. cerevisiae deletion strains, locus YBR229C, strain ROT2, stronger effect = lower value
[3] = S. cerevisiae deletion strains, locus YCL061C, strain MRC1, stronger effect = lower value
[4] = S. cerevisiae deletion strains, locus YDL101C, strain DUN1, stronger effect = lower value
[5] = S. cerevisiae deletion strains, locus YDL134C, strain PPH21, stronger effect = lower value
[6] = S. cerevisiae deletion strains, locus YDR150W, strain NUM1, stronger effect = lower value
[7] = S. cerevisiae deletion strains, locus YEL061C, strain CIN8, stronger effect = lower value
[8] = S. cerevisiae deletion strains, locus YGR078C, strain PAC10, stronger effect = lower value
[9] = S. cerevisiae deletion strains, locus YGR229C, strain SMI1, stronger effect = lower value
[10] = S. cerevisiae deletion strains, locus YHR030C, strain SLT2, stronger effect = lower value
[11] = S. cerevisiae deletion strains, locus YHR087W, strain rtc3, stronger effect = lower value
[12] = S. cerevisiae deletion strains, locus YJL187C, strain SWE1, stronger effect = lower value
[13] = S. cerevisiae deletion strains, locus YJR043C, strain POL32, stronger effect = lower value
[14] = S. cerevisiae deletion strains, locus YJR075W, strain HOC1, stronger effect = lower value
[15] = S. cerevisiae deletion strains, locus YLR039C, strain RIC1, stronger effect = lower value
[16] = S. cerevisiae deletion strains, locus YLR058C, strain SHM2 (second series), stronger effect = lower value
[17] = S. cerevisiae deletion strains, locus YLR085C, strain ARP6, stronger effect = lower value
[18] = S. cerevisiae deletion strains, locus YLR262C, strain YPT6, stronger effect = lower value
[19] = S. cerevisiae deletion strains, locus YML094W, strain GIM5, stronger effect = lower value
[20] = S. cerevisiae deletion strains, locus YMR219W, strain ESC1, stronger effect = lower value
[21] = S. cerevisiae deletion strains, locus YNL153C, strain GIM3, stronger effect = lower value
[22] = S. cerevisiae deletion strains, locus YNL298W, strain CLA4 (second series), stronger effect = lower value
[23] = S. cerevisiae deletion strains, locus YNL322C, strain KRE1, stronger effect = lower value
[24] = S. cerevisiae deletion strains, locus YNR030W, strain Alg12, stronger effect = lower value
[25] = S. cerevisiae deletion strains, locus YOL006C, strain TOP1, stronger effect = lower value
[26] = S. cerevisiae deletion strains, locus YPL055C, strain LGE1, stronger effect = lower value
[27] = S. cerevisiae deletion strains, locus YPL241C, strain CIN2, stronger effect = lower value
[28] = S. cerevisiae deletion strains, locus YPR135W, strain CTF4, stronger effect = lower value
[29] = S. cerevisiae strains, strain wild type, stronger effect = lower value
[30] = S. cerevisiae deletion strains, locus YKL190W, strain CNB1, stronger effect = lower value
[31] = S. cerevisiae deletion strains, locus YMR263W, strain SAP30, stronger effect = lower value
[32] = S. cerevisiae deletion strains, locus YNL128W, strain TEP1, stronger effect = lower value

Measured: normalized growth

Cc1ccc(COc2ccc(C)nc2[N+](=O)[O-])cc1
active: [5] 0.902 | [8] 0.918 | [10] 0.252 | [12] 0.932 | [13] 0.872 | [14] 0.857 | [15] 0.57 | [17] 0.295 | [18] 0.593 | [19] 0.855 | [20] 0.939 | [22] 0.75 | [24] 0.758 | [25] 0.593 | [27] 0.71 | [28] 0.382 | [29] 0.859
inactive: [1] 0.977 | [2] 0.932 | [3] 0.946 | [4] 0.905 | [6] 0.854 | [7] 0.922 | [9] 0.958 | [11] 0.959 | [16] 0.954 | [21] 0.951 | [23] 0.972 | [26] 0.809

CN1CNc2c(c(=O)n(C)c(=O)n2C)C1
inactive: [1] 0.994 | [2] 0.999 | [3] 0.998 | [4] 0.974 | [6] 0.998 | [7] 0.996 | [8] 0.988 | [10] 1.04 | [11] 0.988 | [12] 1.01 | [13] 0.998 | [14] 1.02 | [30] 1.01 | [15] 1.03 | [16] 1 | [17] 0.979 | [18] 1.01 | [19] 0.974 | [20] 0.998 | [31] 1 | [32] 1 | [21] 0.983 | [22] 1.01 | [23] 0.998 | [24] 1 | [25] 1.02 | [26] 0.953 | [27] 1.07 | [28] 1.01 | [29] 1

O=C(N/N=C\c1ccccc1Cl)c1cccnc1
inactive: [1] 1.02 | [2] 1 | [4] 0.971 | [5] 1.01 | [6] 0.932 | [7] 1.03 | [8] 1 | [9] 1.01 | [10] 0.987 | [11] 1.01 | [12] 0.996 | [13] 0.995 | [14] 0.99 | [30] 1.01 | [15] 1.03 | [16] 1.01 | [17] 0.97 | [18] 1.01 | [19] 1 | [20] 1 | [31] 0.945 | [21] 1 | [22] 1 | [23] 1 | [24] 1.01 | [25] 1.03 | [26] 0.886 | [27] 0.996 | [28] 1

Cc1csc2ncnc(N/N=C\c3ccccc3Cl)c12
inactive: S. cerevisiae deletion strains, locus YAR019C, strain CDC15, stronger effect = lower value 0.959 | S. cerevisiae deletion strains, locus YBL105C, strain PKC1, stronger effect = lower value 0.96 | S. cerevisiae deletion strains, locus YBR135W, strain CKS1, stronger effect = lower value 0.968 | S. cerevisiae deletion strains, locus YBR136W, strain MEC1, stronger effect = lower value 0.962 | S. cerevisiae deletion strains, locus YBR160W, strain CDC28, stronger effect = lower value 0.954 | S. cerevisiae deletion strains, locus YDL017W, strain CDC7, stronger effect = lower value 0.97 | S. cerevisiae deletion strains, locus YDL028C, strain MPS1, stronger effect = lower value 0.968 | [4] 0.967 | S. cerevisiae deletion strains, locus YDL108W, strain KIN28, stronger effect = lower value 0.962 | S. cerevisiae deletion strains, locus YDL132W, strain cdc53, stronger effect = lower value 0.958 | S. cerevisiae deletion strains, locus YDL214C, strain PRR2, stronger effect = lower value 0.961 | S. cerevisiae deletion strains, locus YDR052C, strain DBF4, stronger effect = lower value 0.977 | S. cerevisiae deletion strains, locus YDR054C, strain cdc34, stronger effect = lower value 0.952 | S. cerevisiae deletion strains, locus YDR226W, strain ADK1, stronger effect = lower value 0.969 | S. cerevisiae deletion strains, locus YDR477W, strain SNF1, stronger effect = lower value 0.958 | S. cerevisiae deletion strains, locus YER123W, strain YCK3, stronger effect = lower value 0.931 | S. cerevisiae deletion strains, locus YER133W, strain GLC7, stronger effect = lower value 0.967 | S. cerevisiae deletion strains, locus YFL009W, strain cdc4, stronger effect = lower value 0.958 | S. cerevisiae deletion strains, locus YFL029C, strain CAK1, stronger effect = lower value 0.956 | S. cerevisiae deletion strains, locus YFR003C, strain YPI1, stronger effect = lower value 0.96 | S. cerevisiae deletion strains, locus YFR019W, strain FAB1, stronger effect = lower value 0.979 | S. cerevisiae deletion strains, locus YFR028C, strain CDC14, stronger effect = lower value 0.955 | S. cerevisiae deletion strains, locus YGR040W, strain KSS1, stronger effect = lower value 0.942 | S. cerevisiae deletion strains, locus YGR052W, strain FMP48, stronger effect = lower value 1.03 | S. cerevisiae deletion strains, locus YGR092W, strain DBF2, stronger effect = lower value 0.917 | [10] 1.01 | S. cerevisiae deletion strains, locus YHR079C, strain IRE1, stronger effect = lower value 0.997 | S. cerevisiae deletion strains, locus YHR082C, strain KSP1, stronger effect = lower value 1.05 | S. cerevisiae deletion strains, locus YHR205W, strain SCH9, stronger effect = lower value 0.968 | S. cerevisiae deletion strains, locus YIL147C, strain SLN1, stronger effect = lower value 0.968 | S. cerevisiae deletion strains, locus YJL095W, strain BCK1, stronger effect = lower value 0.994 | S. cerevisiae deletion strains, locus YJL128C, strain PBS2, stronger effect = lower value 0.946 | S. cerevisiae deletion strains, locus YJL157C, strain FAR1, stronger effect = lower value 0.947 | S. cerevisiae deletion strains, locus YJR016C, strain ILV3, stronger effect = lower value 0.956 | S. cerevisiae deletion strains, locus YJR066W, strain TOR1 (second series), stronger effect = lower value 0.918 | S. cerevisiae deletion strains, locus YJR066W, strain TOR1, stronger effect = lower value 1.05 | S. cerevisiae deletion strains, locus YKL048C, strain ELM1, stronger effect = lower value 0.976 | S. cerevisiae deletion strains, locus YKL067W, strain YNK1, stronger effect = lower value 0.947 | S. cerevisiae deletion strains, locus YKL101W, strain HSL1, stronger effect = lower value 0.951 | S. cerevisiae deletion strains, locus YKL193C, strain SDS22, stronger effect = lower value 0.957 | S. cerevisiae deletion strains, locus YKL203C, strain TOR2, stronger effect = lower value 1 | S. cerevisiae deletion strains, locus YLR113W, strain HOG1, stronger effect = lower value 0.882 | S. cerevisiae deletion strains, locus YLR133W, strain CKI1, stronger effect = lower value 0.951 | S. cerevisiae deletion strains, locus YLR403W, strain SFP1, stronger effect = lower value 0.931 | S. cerevisiae deletion strains, locus YML070W, strain DAK1, stronger effect = lower value 0.935 | S. cerevisiae deletion strains, locus YMR001C, strain CDC5, stronger effect = lower value 0.957 | S. cerevisiae deletion strains, locus YMR205C, strain PFK2 (second series), stronger effect = lower value 0.973 | S. cerevisiae deletion strains, locus YMR277W, strain FCP1, stronger effect = lower value 0.966 | S. cerevisiae deletion strains, locus YNL006W, strain LST8, stronger effect = lower value 0.973 | S. cerevisiae deletion strains, locus YNL020C, strain ARK1, stronger effect = lower value 0.958 | S. cerevisiae deletion strains, locus YNL161W, strain CBK1, stronger effect = lower value 0.956 | S. cerevisiae deletion strains, locus YNL183C, strain NPR1, stronger effect = lower value 1.02 | S. cerevisiae deletion strains, locus YNL207W, strain RIO2, stronger effect = lower value 0.965 | S. cerevisiae deletion strains, locus YNL222W, strain SSU72, stronger effect = lower value 0.961 | S. cerevisiae deletion strains, locus YNL307C, strain MCK1 (second series), stronger effect = lower value 0.962 | S. cerevisiae deletion strains, locus YOL078W, strain AVO1, stronger effect = lower value 0.957 | S. cerevisiae deletion strains, locus YOL136C, strain PFK27, stronger effect = lower value 0.942 | S. cerevisiae deletion strains, locus YOR061W, strain CKA2, stronger effect = lower value 0.973 | S. cerevisiae deletion strains, locus YOR119C, strain RIO1, stronger effect = lower value 1.01 | S. cerevisiae deletion strains, locus YOR231W, strain MKK1, stronger effect = lower value 0.927 | S. cerevisiae deletion strains, locus YOR329C, strain SCD5, stronger effect = lower value 0.96 | S. cerevisiae deletion strains, locus YPL031C, strain PHO85, stronger effect = lower value 0.959 | S. cerevisiae deletion strains, locus YPL153C, strain RAD53, stronger effect = lower value 0.944 | S. cerevisiae deletion strains, locus YPL204W, strain HRR25, stronger effect = lower value 0.936 | S. cerevisiae deletion strains, locus YPL209C, strain IPL1, stronger effect = lower value 0.949 | S. cerevisiae deletion strains, locus YPL256C, strain CLN2, stronger effect = lower value 0.901 | S. cerevisiae deletion strains, locus YPR025C, strain CCL1, stronger effect = lower value 0.968 | S. cerevisiae deletion strains, locus YPR106W, strain ISR1, stronger effect = lower value 0.955 | S. cerevisiae deletion strains, locus YPR111W, strain DBF20, stronger effect = lower value 0.943 | S. cerevisiae deletion strains, strain NNK1, stronger effect = lower value 0.959 | S. cerevisiae deletion strains, strain TSCII, stronger effect = lower value 0.957

O=C(N/N=C\c1ccccc1Cl)N/N=C\c1ccccc1Cl
active: [1] 0.898 | [7] 0.834 | [10] 0.363 | [15] 0.753 | [17] 0.458 | [19] 0.773 | [31] 0.909 | [22] 0.588 | [24] 0.69 | [26] 0.765 | [27] 0.707 | [28] 0.553
inactive: [2] 0.989 | [3] 1 | [4] 0.992 | [6] 0.88 | [8] 1 | [11] 0.989 | [12] 0.987 | [13] 0.945 | [14] 0.988 | [16] 1 | [18] 0.871 | [20] 1 | [32] 0.976 | [21] 0.996 | [23] 0.977 | [25] 0.769
